Measured values from PubChem BioAssay (Tox21).
Records with an inconclusive call do not appear. Active and inactive are the calls of the source. Unless noted, calls follow the shape of the dose curve; as a rule, active = well fitted curve in the direction sought with a large enough effect in the repeat runs; inconclusive = weak or mixed curves; inactive = no such curve, though single readings can be large; an effect the other way counts as inactive or inconclusive.

What was measured:
[1] = qHTS assay to identify small molecule agonists of the hypoxia (HIF-1) signaling pathway - cell viability counter screen (AID 1224844; calls by dose curve; also: nearly all actives have a fitted effect of over 50% in size; also: potency is read from the fitted curve at half-maximal effect)
Procedure, shortened: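 ME-180 HRE-bla cells, 2,000/well, 0.5% dialyzed FBS; 5 hr settle, 17 hr compound at 37C/5% CO2; CCF4-AM reporter read first, then CellTiter-Glo luminescence after 30 min RT.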

[2] = qHTS assay to identify small molecule agonists of H2AX (AID 1224845; active = well fitted activation curve with a large enough effect in the signal ratio in the repeat runs, not every such curve was filed as active; the % refers to the signal ratio)
Procedure, shortened: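 Phospho-H2AX Ser139 measured by HTRF (ex 320 nm; em 665 and 620 nm) after 24 hr antibody incubation. Compounds, 15 concentrations, 0.76% DMSO, were applied to CHO-K1 cells for 3hr at 37C before lysis.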

[3] = qHTS assay to identify small molecule agonists of the hypoxia (HIF-1) signaling pathway (AID 1224846; active = well fitted activation curve with a large enough effect in the signal ratio in the repeat runs, not every such curve was filed as active; the % refers to the signal ratio)
Procedure, shortened: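 Cell line: CellSensor HRE-bla ME-180; 2,000 cells/well; 0.5% dialyzed FBS; 5 h preincubation; DMSO compound pin transfer; 17 h, 37C, 5% CO2; CCF4-AM added; bla FRET signal scored for activation.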

[4] = qHTS RealTime-Glo MT Cell Viability Assay in HepG2 cells - 24 hour (AID 1224867); also: nearly all actives have a fitted effect of over 50% in size; also: potency is read from the fitted curve at half-maximal effect
Procedure, shortened: (§1)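 HepG2 cells were seeded at 600 cells/well together with NanoLuc luciferase and a cell-permeant prosubstrate, preincubated 5 h at 37 C/5% CO2, then pin-dosed with compounds in DMSO. Nonlytic luminescence from viable cells was read at each time point.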

[5] = qHTS RealTime-Glo MT Cell Viability Assay in HEK293 cells - 32 hour (AID 1224868); also: nearly all actives have a fitted effect of over 50% in size; also: potency is read from the fitted curve at half-maximal effect
Procedure, shortened: (§2)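 HEK293 cells were seeded at 600 cells/well together with NanoLuc luciferase and cell-permeant prosubstrate, preincubated 5 h at 37 C/5% CO2, then given compound in DMSO by pintool. Luminescence from viable-cell prosubstrate reduction was read repeatedly over 40 h.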

[6] = A CellTox Green Cytotoxicity Assay to monitor cytotoxicity in HEK293 cells - 0 hour (AID 1224869); also: nearly all actives have a fitted effect of over 50% in size
Procedure, shortened: (§3)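 Nonlytic real-time cytotoxicity: HEK293 + CellTox Green reagent plated, 5 h preincubation, pintool compound addition (23 nL in DMSO), 37 C for 40 h, fluorescence measured at successive time points.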

[7] = qHTS RealTime-Glo MT Cell Viability Assay in HepG2 cells - 40 hour (AID 1224870); also: nearly all actives have a fitted effect of over 50% in size; also: potency is read from the fitted curve at half-maximal effect
Procedure, shortened: (§4)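 Real-time viability: cells seeded at 600 per well together with NanoLuc and cell-permeant prosubstrate, compounds added after 5 h incubation. Luminescence tracked at 0, 8, 16, 24, 32 and 40 h of exposure.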

[8] = qHTS RealTime-Glo MT Cell Viability Assay in HEK293 cells - 16 hour (AID 1224872); also: nearly all actives have a fitted effect of over 50% in size; also: potency is read from the fitted curve at half-maximal effect
Procedure, shortened: as §2

[9] = qHTS RealTime-Glo MT Cell Viability Assay in HepG2 cells - 8 hour (AID 1224873); also: nearly all actives have a fitted effect of over 55% in size; also: potency is read from the fitted curve at half-maximal effect
Procedure, shortened: as §4

[10] = qHTS RealTime-Glo MT Cell Viability Assay in HEK293 cells - 40 hour (AID 1224874); settings: RealTime-Glo luminescence; max response: stronger effect = lower value; also: nearly all actives have a fitted effect of over 50% in size; also: potency is read from the fitted curve at half-maximal effect
Procedure, shortened: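 Cells were seeded together with NanoLuc luciferase and a prosubstrate that viable cells reduce to a luciferase substrate. After a 5 h incubation at 37 C/5% CO2, compounds were added and luminescence was measured repeatedly during 40 h of treatment.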

[11] = A CellTox Green Cytotoxicity Assay to monitor cytotoxicity in HepG2 cells - 16 hour (AID 1224876); also: nearly all actives have a fitted effect of over 45% in size; also: potency is read from the fitted curve at half-maximal effect
Procedure, shortened: (§5)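 Read-out is fluorescence of a cyanine dye excluded from live cells that stains DNA of dead HepG2 cells, with signal proportional to cytotoxicity. Plates were read at 0, 8, 16, 24, 32 and 40 h after compound addition.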

[12] = qHTS RealTime-Glo MT Cell Viability Assay in HepG2 cells - 32 hour (AID 1224877); also: nearly all actives have a fitted effect of over 55% in size; also: potency is read from the fitted curve at half-maximal effect
Procedure, shortened: as §1

[13] = A CellTox Green Cytotoxicity Assay to monitor cytotoxicity in HepG2 cells - 24 hour (AID 1224878); also: nearly all actives have a fitted effect of over 45% in size; also: potency is read from the fitted curve at half-maximal effect
Procedure, shortened: as §5

[14] = A CellTox Green Cytotoxicity Assay to monitor cytotoxicity in HepG2 cells - 40 hour (AID 1224879); also: nearly all actives have a fitted effect of over 40% in size; also: potency is read from the fitted curve at half-maximal effect
Procedure, shortened: as §5

[15] = qHTS assay to identify small molecule antagonists of the estrogen related receptor (ERR) signaling pathway from Tox21 library (AID 1224848); also: nearly all actives have a fitted effect of over 50% in size; also: potency is read from the fitted curve at half-maximal effect
Procedure, shortened: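 Reading was by luminescence 30 min after ONE-Glo addition. Before that, ERR cells at 2,000 per well had rested 6 h at 37 C/5% CO2 and then received pin-tooled compounds in DMSO for 18 h at 37 C.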

[16] = A CellTox Green Cytotoxicity Assay to monitor cytotoxicity in HEK293 cells - 24 hour (AID 1224875); also: nearly all actives have a fitted effect of over 45% in size; also: potency is read from the fitted curve at half-maximal effect
Procedure, shortened: as §3

[17] = qHTS assay to identify small molecule agonists of H2AX - cell viability counter screen (AID 1224847; calls by dose curve; also: nearly all actives have a fitted effect of over 30% in size; also: potency is read from the fitted curve at half-maximal effect)
Procedure, shortened: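 Viability of CHO-K1 (wild type) cells after 3 hr compound exposure was measured by CellTiter-Glo luminescence.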

[18] = A CellTox Green Cytotoxicity Assay to monitor cytotoxicity in HEK293 cells - 40 hour (AID 1224871); also: nearly all actives have a fitted effect of over 45% in size; also: potency is read from the fitted curve at half-maximal effect
Procedure, shortened: as §3

[19] = qHTS assay to identify small molecule agonists of the estrogen related receptor (ERR) signaling pathway from Tox21 library (AID 1224849; calls by dose curve; also: nearly all actives have a fitted effect of over 15% in size); settings: ERR reporter cell line, ONE-Glo luciferase, 18 h; at 92.4 µM (top of the series) unless noted
Procedure, shortened: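 ERR cells, 6 h pre-incubation 37 C/5% CO2; cpd in DMSO pinned; 18 h 37 C; ONE-Glo added, 30 min RT; luminescence read. Agonist mode, qHTS.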
% is scaled to controls: 0 for no effect and ±100 for the full control effect.

O=C(c1ccc(O)cc1)c1ccc(Cl)cc1
inactive: Potency [1] | Potency [2] | outcome [3] | Potency [4] | Potency [6] | Potency [7] | Potency [9] | Potency [11] | Potency [12] | Potency [13] | Potency [14]
active: Potency [5] 25.1 µM | Potency [8] 25.1 µM | Potency [10] 25.1 µM

CCOC(=O)C(C)Oc1ccc(Oc2nc3ccc(Cl)cc3o2)cc1 (stereo not drawn)
inactive: Potency [1] | Potency [2] | outcome [3] | Potency [15] | Potency [6] | Potency [16] | Potency [11] | Potency [13] | Potency [14]
active: Potency [5] 49 µM | Potency [8] 21.9 µM | Potency [9] 15.5 µM

CC[C@@H]([C@H](C)O)n1ncn(-c2ccc(N3CCN(c4ccc(OC[C@@H]5CO[C@@](Cn6cncn6)(c6ccc(F)cc6F)C5)cc4)CC3)cc2)c1=O
inactive: Potency [2] | outcome [3] | Potency [6] | Potency [18] | Potency [16] | Potency [11] | Potency [13] | Potency [14]
active: Potency [17] 19.6 µM | Potency [5] 3.01 µM | Potency [8] 5.35 µM

c1cc[c]([Bi]([c]2ccccc2)[c]2ccccc2)cc1
inactive: Potency [1] | outcome [3] | activity change, positive = activation [19] -40.9% | Potency [4] | Potency [6] | Potency [7] | Potency [18] | Potency [8] | Potency [9] | Potency [16] | Potency [11] | Potency [12]

O=C(C(=O)c1ccccc1)c1ccccc1
inactive: Potency [1] | outcome [3] | Potency [17] | Potency [15] | activity change, positive = activation [19] 5.83% | Potency [4] | Potency [5] | Potency [6] | Potency [7] | Potency [8] | Potency [9] | Potency [16] | Potency [11] | Potency [12] | Potency [13] | Potency [14]

Cc1nc2ccccn2c(=O)c1CCN1CCC(C(=O)c2ccc(F)cc2)CC1
active: Potency [5] 7.56 µM | Potency [8] 4.77 µM | Potency [10] 8.49 µM
inactive: Potency [1] | Potency [2] | Potency [17] | activity change, positive = activation [19] -25.4% [at 42.5 µM] | Potency [4] | Potency [6] | Potency [7] | Potency [18] | Potency [9] | Potency [11] | Potency [12] | Potency [13] | Potency [14]

CO[C@H]1C=CO[C@@]2(C)Oc3c(C)c(O)c4c(O)c(c5c(c4c3C2=O)=NC2(CCN(CC(C)C)CC2)N=5)NC(=O)/C(C)=C\C=C/[C@H](C)[C@H](O)[C@@H](C)[C@@H](O)[C@@H](C)[C@H](OC(C)=O)[C@@H]1C
inactive: outcome [3] | activity change, positive = activation [19] -63.3% | Potency [6] | Potency [7] | Potency [18] | Potency [16] | Potency [11]
active: Potency [17] 98.6 µM | Potency [15] 30 µM | Potency [5] 38.1 µM | Potency [8] 42.7 µM | Potency [10] 38.1 µM | Potency [14] 47.9 µM

C[C@@H]1C[C@H]2[C@@H]3CCC4=CC(=O)C=C[C@]4(C)[C@@]3(F)[C@@H](O)C[C@]2(C)[C@@]1(O)C(=O)CO
inactive: Potency [2] | Potency [17] | Potency [4] | Potency [5] | Potency [6] | Potency [7] | Potency [18] | Potency [8] | Potency [9] | Potency [11] | Potency [12] | Potency [13] | Potency [14]

O=C(N/N=C/c1ccc([N+](=O)[O-])o1)c1ccc(O)cc1
inactive: Potency [1] | Potency [17] | Potency [6] | Potency [11] | Potency [13]

CCOC(=O)[C@@H](C)Oc1ccc(Oc2nc3ccc(Cl)cc3o2)cc1
active: Potency [5] 21.9 µM | Potency [8] 21.9 µM | Potency [9] 7.76 µM | Potency [10] 21.9 µM
inactive: Potency [1] | outcome [3] | Potency [6] | Potency [18] | Potency [16] | Potency [11] | Potency [13] | Potency [14]

CC1C2CC(CC2C2CCCC(O)C2)C1(C)C (stereo not drawn)
inactive: Potency [4] | Potency [5] | Potency [6] | Potency [7] | Potency [8] | Potency [9] | max response [10] -15.9% | Potency [12]
active: Potency [17] 89.8 µM | Potency [18] 49 µM | Potency [16] 49 µM | Potency [11] 38.9 µM | Potency [13] 43.6 µM | Potency [14] 43.6 µM

CO[C@@]12[C@H](COC(N)=O)C3=C(C(=O)C(C)=C(N)C3=O)N1C[C@@H]1N[C@@H]12
active: Potency [1] 9.52 µM | Potency [4] 6.01 µM | Potency [5] 0.848 µM | Potency [7] 5.35 µM | Potency [9] 1.34 µM | Potency [10] 0.674 µM | Potency [12] 5.35 µM | Potency [13] 8.49 µM | Potency [14] 6.74 µM
inactive: activity change, positive = activation [19] -55.2% [at 42.5 µM] | Potency [6] | Potency [18] | Potency [8]

Nc1ccc(C(=O)OCCCOC(=O)c2ccc(N)cc2)cc1
inactive: Potency [1] | Potency [2] | outcome [3] | Potency [4] | Potency [6] | Potency [7] | Potency [18] | Potency [9] | Potency [16] | Potency [11] | Potency [12] | Potency [13] | Potency [14]
active: Potency [5] 43.6 µM | Potency [8] 49 µM | Potency [10] 38.9 µM

O=C(Nc1ccccc1)Nc1ccccc1
inactive: Potency [1] | outcome [3] | Potency [4] | Potency [6] | Potency [7] | Potency [18] | Potency [9] | Potency [16] | Potency [11] | Potency [12] | Potency [13] | Potency [14]
active: activity change, positive = activation [19] 28.3%

Nc1ccc(S(=O)(=O)O)cc1
inactive: Potency [1] | Potency [2] | outcome [3] | Potency [15] | activity change, positive = activation [19] 2.73% | Potency [4] | Potency [5] | Potency [6] | Potency [7] | Potency [18] | Potency [8] | Potency [9] | max response [10] 0.165% | Potency [16] | Potency [11] | Potency [12] | Potency [13] | Potency [14]
